Results on seven molecules are retold here after PubChem BioAssay (EPA / NIEHS).

Molecules are shown by their SMILES. Active and inactive are the calls of the source. How the source made its calls: active means hit-call score of the fitted dose curve at least 0.9, where 1 is the maximum; inactive means score below 0.9.

The nature of assay [1]: ATG_CRE_CIS: Attagene CIS-FACTORIAL HepG2 Assay for human cAMP Responsive Element (CRE) binding protein 3 (AID 2282926). As to conditions: HepG2 CRE cis-reporter, Attagene multiplexed mRNA; actives raise or lower the signal. The method, boiled down:
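Capillary electrophoresis of 6-FAM-labelled, HpaI-digested PCR products quantified reporter transcripts. These came from HepG2 transiently transfected with cis-element reporters and exposed to test chemicals for 24 hours, with DMSO defining baseline activity.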

Assay [2] addresses CCAAT/enhancer-binding protein beta (Homo sapiens) (UniProt P17676). Briefly: ATG_C_EBP_CIS: Attagene CIS-FACTORIAL HepG2 Assay for human CCAAT/Enhancer Binding Protein (C/EBP) beta (AID 2282927). Conditions: HepG2 Attagene cis-factorial transcription factor reporter; actives raise or lower the signal. The method, boiled down: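 Endogenous transcription factor activity in human liver HepG2 cells is inferred from induction of a CEBPB-linked reporter mRNA. Exposure lasts 24 h; activity is fitted in both directions relative to DMSO.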

The nature of assay [3]: ATG_CMV_CIS: Attagene CIS-FACTORIAL HepG2 Assay for human CMV (Internal Marker) (AID 2282928).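 Further: endpoint acts as a background internal control marker rather than a target.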 As to conditions: HepG2 CMV promoter reporter, transcription factor profiling; actives raise or lower the signal. The method, boiled down:
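Readout: fluorescent reporter cDNA fragments separated by capillary electrophoresis after RT-PCR and HpaI cut. Cells: HepG2 carrying transfected cis-promoter reporter constructs, dosed 24 h. Endpoint serves as background internal-marker control, fit bidirectionally versus DMSO.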

Assay [4] can be described thus: ATG_DR4_LXR_CIS: Attagene CIS-FACTORIAL HepG2 Assay for human Liver X Receptor (LXR), DR4 submotif (AID 2282929). As to conditions: HepG2 Attagene DR4 cis-reporter, mRNA transcription; actives raise or lower the signal. The method, boiled down: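 Readout: reporter transcript fluorescence after RT-PCR and capillary electrophoresis, fitted bidirectionally against DMSO controls. Human HepG2 liver cells carried transiently transfected multiplexed reporter constructs; endogenous transcription factor activity measured 24 h post-dosing.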

The target of assay [5] is Aryl hydrocarbon receptor (Homo sapiens) (UniProt P35869). Nature of the assay: ATG_Ahr_CIS: Attagene CIS-FACTORIAL HepG2 Assay for human Aryl Hydrocarbon Receptor (Ahr) (AID 2282930). Conditions: HepG2 AhR cis-factorial reporter transcription; actives raise or lower the signal. In a few lines: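 Transient MRTU transfection of HepG2 → 24 h compound exposure → total RNA, oligo(dT) RT → PCR, 6-FAM extension, HpaI cut → CE fluorescence. DMSO = baseline; bidirectional curve fit.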
Sequence of Aryl hydrocarbon receptor (Homo sapiens) (P35869 whole entry, looked up): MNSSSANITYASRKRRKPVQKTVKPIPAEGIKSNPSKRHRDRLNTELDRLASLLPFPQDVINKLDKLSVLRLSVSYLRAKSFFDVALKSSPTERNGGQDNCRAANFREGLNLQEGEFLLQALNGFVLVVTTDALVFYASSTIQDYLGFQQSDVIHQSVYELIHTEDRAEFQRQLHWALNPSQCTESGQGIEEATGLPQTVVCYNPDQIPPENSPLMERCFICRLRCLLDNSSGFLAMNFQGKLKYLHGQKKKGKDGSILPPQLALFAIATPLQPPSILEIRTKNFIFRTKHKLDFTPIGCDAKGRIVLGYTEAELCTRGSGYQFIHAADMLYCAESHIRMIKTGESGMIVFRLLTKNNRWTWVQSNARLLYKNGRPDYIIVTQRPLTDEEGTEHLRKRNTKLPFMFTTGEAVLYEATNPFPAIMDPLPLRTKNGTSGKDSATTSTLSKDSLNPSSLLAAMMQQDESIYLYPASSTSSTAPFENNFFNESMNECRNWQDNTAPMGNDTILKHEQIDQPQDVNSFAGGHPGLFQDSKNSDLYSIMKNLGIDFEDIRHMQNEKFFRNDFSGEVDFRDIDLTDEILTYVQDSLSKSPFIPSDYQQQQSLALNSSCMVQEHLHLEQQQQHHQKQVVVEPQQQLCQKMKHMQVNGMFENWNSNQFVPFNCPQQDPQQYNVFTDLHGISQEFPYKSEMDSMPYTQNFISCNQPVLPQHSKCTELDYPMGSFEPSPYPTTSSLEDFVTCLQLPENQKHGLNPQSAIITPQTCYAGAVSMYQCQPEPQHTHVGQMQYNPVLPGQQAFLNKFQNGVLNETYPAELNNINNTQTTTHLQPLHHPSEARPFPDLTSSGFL

Assay [6] is described as follows: ATG_AP_1_CIS: Attagene CIS-FACTORIAL HepG2 Assay for human Activator Protein 1 (AP-1) (AID 2282931). As to conditions: HepG2 Attagene cis-factorial AP-1 reporter mRNA; actives raise or lower the signal. The method, boiled down: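 Reporter transcripts were measured 24 h after dosing by RT-PCR and capillary electrophoresis of fluorescent fragments. Cells: HepG2 carrying transfected cis-regulated reporter constructs reading endogenous factor activity. Gain or loss fitted against DMSO.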

A short description of assay [7]: ATG_AP_2_CIS: Attagene CIS-FACTORIAL HepG2 Assay for human Activator Protein 2 (AP-2) (AID 2282932). As to conditions: HepG2 AP-2 cis-reporter, Attagene transcription factor profiling; actives raise or lower the signal. In a few lines: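 Transiently transfected HepG2 cells are exposed to chemical for 24 h. Reporter transcripts are then measured as fluorescence following RT-PCR and capillary separation, and gain- or loss-of-signal is fitted relative to DMSO.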

Assay [8] can be described thus: ATG_BRE_CIS: Attagene CIS-FACTORIAL HepG2 Assay for human Bone Morphogenetic Protein (BMP) Response Element (BRE) (AID 2282933). Conditions: HepG2 BMP response element reporter, Attagene transcription factor profiling; actives raise or lower the signal. The method, boiled down: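 Endogenous transcription factor activity at a BMP response element was monitored in transfected HepG2 cells 24 h after dosing. Fluorescent RT-PCR products were resolved by capillary electrophoresis, and activity was fitted in both directions versus DMSO.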

The target in assay [9] is Retinoic acid receptor alpha (Homo sapiens) (UniProt P10276). Briefly: ATG_DR5_RAR_CIS: Attagene CIS-FACTORIAL HepG2 Assay for human Retinoic Acid Receptor Alpha (RARE), DR5 submotif (AID 2282934).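 On AC50: reporter responds to endogenous RAR alpha beta and gamma in HepG2 not RARA alone.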 As to conditions: HepG2 Attagene cis-factorial RARE DR5 reporter, mRNA; actives raise or lower the signal. The method, boiled down: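 Transient MRTU transfection of HepG2; 24 h compound treatment; TriZol RNA, oligo(dT) RT, PCR, FAM labelling, capillary electrophoresis. Bidirectional fit vs DMSO. Endogenous TF activity at DR5 RARE.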
Sequence of Retinoic acid receptor alpha (Homo sapiens) (P10276 whole entry, looked up): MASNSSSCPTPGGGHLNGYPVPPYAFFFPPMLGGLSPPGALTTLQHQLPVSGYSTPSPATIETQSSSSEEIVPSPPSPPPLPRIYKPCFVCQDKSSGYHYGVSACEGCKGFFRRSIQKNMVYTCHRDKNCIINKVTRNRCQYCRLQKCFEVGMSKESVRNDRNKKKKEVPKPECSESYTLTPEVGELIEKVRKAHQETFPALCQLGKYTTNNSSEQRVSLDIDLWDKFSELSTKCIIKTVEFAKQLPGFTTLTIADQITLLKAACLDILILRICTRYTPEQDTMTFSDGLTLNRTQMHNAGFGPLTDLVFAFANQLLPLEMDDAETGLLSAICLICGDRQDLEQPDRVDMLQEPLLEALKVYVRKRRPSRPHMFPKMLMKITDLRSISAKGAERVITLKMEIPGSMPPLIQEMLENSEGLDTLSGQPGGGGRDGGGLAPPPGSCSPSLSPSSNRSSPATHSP

The target in assay [10] is Transcription factor E2F1 (Homo sapiens) (UniProt Q01094). Nature of the assay: ATG_E2F_CIS: Attagene CIS-FACTORIAL HepG2 Assay for human E2F Transcription Factor 1 (AID 2282935). As to conditions: HepG2 Attagene cis-reporter, E2F reporter RNA transcripts; actives raise or lower the signal. The method, boiled down: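 Fluorescent RT-PCR products, digested with HpaI for 2 h at 37 C, are separated by capillary electrophoresis. Source RNA comes from transfected HepG2 cultures treated for 24 h.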
Sequence of Transcription factor E2F1 (Homo sapiens) (Q01094 whole entry, looked up): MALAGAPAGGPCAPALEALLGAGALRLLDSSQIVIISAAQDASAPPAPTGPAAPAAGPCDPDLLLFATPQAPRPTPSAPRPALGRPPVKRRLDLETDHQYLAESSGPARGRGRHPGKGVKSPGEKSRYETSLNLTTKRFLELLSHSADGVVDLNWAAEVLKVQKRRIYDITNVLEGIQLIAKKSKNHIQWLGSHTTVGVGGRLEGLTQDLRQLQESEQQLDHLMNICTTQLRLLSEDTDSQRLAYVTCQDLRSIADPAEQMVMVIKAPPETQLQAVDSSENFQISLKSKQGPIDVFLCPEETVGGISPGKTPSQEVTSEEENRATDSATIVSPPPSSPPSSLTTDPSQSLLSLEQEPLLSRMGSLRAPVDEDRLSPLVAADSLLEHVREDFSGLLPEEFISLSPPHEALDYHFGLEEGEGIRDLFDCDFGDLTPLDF

The nature of assay [11]: ATG_M_61_CIS: Attagene CIS-FACTORIAL HepG2 Assay for M61 Transcription Factor (Internal Marker) (AID 2282937). Conditions: HepG2 Attagene CIS-FACTORIAL M61 internal marker reporter; actives raise or lower the signal. The method, boiled down:
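Readout: fluorescent reporter mRNA fragments resolved by capillary electrophoresis after RT-PCR. Transiently transfected human HepG2 cells carried MRTU constructs reporting endogenous TF activity; 24 h chemical exposure; gain or loss of signal fitted relative to DMSO.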

Assay [12] can be described thus: ATG_EGR_CIS: Attagene CIS-FACTORIAL HepG2 Assay for human Early Growth Response 1 (EGR1) (AID 2282938). Conditions: HepG2 Attagene CIS-FACTORIAL EGR reporter mRNA; actives raise or lower the signal. The method, boiled down: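 Read-out: fluorescent reporter-mRNA fragments resolved by capillary electrophoresis after RT-PCR, 24 h post-dose in transiently transfected HepG2. Endogenous transcription-factor activity reported via cis-element-regulated reporter units; gain or loss fitted relative to DMSO.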

A short description of assay [13]: ATG_M_19_CIS: Attagene CIS-FACTORIAL HepG2 Assay for M19 Transcription Factor (Internal Marker) (AID 2282939). Conditions: HepG2 Attagene CIS-FACTORIAL M19 internal marker reporter; actives raise or lower the signal. In a few lines:
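Background-control endpoint from a multiplexed HepG2 reporter panel. Cells carrying cis-regulated reporter constructs are treated 24 h, then reporter transcripts are amplified, fluorescently labelled and sized by capillary electrophoresis. DMSO defines baseline.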

Assay [14] is described as follows: ATG_ERE_CIS: Attagene CIS-FACTORIAL HepG2 Assay for Estrogen Response Element (ERE) (AID 2282940). Conditions: HepG2 ERE cis-reporter, Attagene RNA transcript; actives raise or lower the signal. The method, boiled down: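 Cells used were human hepatoma HepG2, transfected with multiple reporter transcription units under cis-regulatory promoters. Reporter mRNA, read 24 h post-dosing via fluorescent RT-PCR products on capillary electrophoresis, was fitted bidirectionally relative to DMSO.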

The nature of assay [15]: ATG_Ets_CIS: Attagene CIS-FACTORIAL HepG2 Assay for human Erythroblast Transformation Specific (ETS) (AID 2282941). Conditions: HepG2 ETS cis-reporter transcription, actives raise or lower the signal. The method, boiled down: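 RT-PCR/capillary electrophoresis fluorescence read-out of reporter mRNA; HepG2 transient multi-reporter transfection; 24 h compound exposure; gain or loss of signal fitted bidirectionally relative to DMSO.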

Assay [16] addresses Hepatocyte nuclear factor 3-beta (Homo sapiens) (UniProt Q9Y261). Briefly: ATG_FoxA2_CIS: Attagene CIS-FACTORIAL HepG2 Assay for human Forkhead box A2 (FOXA2) (AID 2282942). Conditions: HepG2 cis-reporter transcription factor activity, 24 h; actives raise or lower the signal. The method, boiled down:
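Readout: fluorescent reporter transcripts resolved by capillary electrophoresis after RT-PCR. Transiently transfected HepG2, 24 h compound exposure, endogenous TF activity at cis promoter elements. Gain or loss of signal fitted relative to DMSO.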

A short description of assay [17]: ATG_GATA_CIS: Attagene CIS-FACTORIAL HepG2 Assay for human GATA Binding Protein (AID 2282944). As to conditions: HepG2 GATA cis-element reporter, Attagene multiplex mRNA; actives raise or lower the signal. The method, boiled down:
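Endogenous transcription factor activity was captured through cis-promoter-driven reporters in transfected HepG2 cells. After 24 h exposure, reporter transcripts were quantified by RT-PCR with fluorescent capillary electrophoresis, and responses fitted both directions against DMSO.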

Assay [18] is described as follows: ATG_GLI_CIS: Attagene CIS-FACTORIAL HepG2 Assay for human Zinc Finger Protein GLI1 (AID 2282945). As to conditions: HepG2, Attagene cis-factorial reporter mRNA, GLI element; actives raise or lower the signal. In a few lines:
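Bidirectional curve fits relative to DMSO, using reporter mRNA levels from RT-PCR plus capillary electrophoresis. Cells were HepG2 transiently carrying cis-regulated reporter constructs, harvested 24 h after dosing.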

Assay [19] is described as follows: ATG_FoxO_CIS: Attagene CIS-FACTORIAL HepG2 Assay for human Forkhead box O (FoxO) (AID 2282943). Conditions: HepG2 Attagene cis-reporter, FoxO element, mRNA; actives raise or lower the signal. In a few lines:
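HepG2, transient MRTU transfection (cis element, endogenous TFs). Dose 24 h. TriZol RNA → oligo(dT) RT → PCR → 6-FAM primer extension → HpaI cut → CE. Gain/loss vs DMSO.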

The nature of assay [20]: ATG_E_Box_CIS: Attagene CIS-FACTORIAL HepG2 Assay for human Enhancer Box (E-box) (AID 2282936). As to conditions: HepG2 E-box cis-reporter transcription, actives raise or lower the signal. In a few lines:
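Fluorescent reporter fragments separated by capillary electrophoresis gave the signal; mRNA came from HepG2 cells transfected with cis-element reporters and treated 24 h. Curves fitted bidirectionally relative to DMSO controls.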

Sequence of Hepatocyte nuclear factor 3-beta (Homo sapiens) (Q9Y261 whole entry, looked up): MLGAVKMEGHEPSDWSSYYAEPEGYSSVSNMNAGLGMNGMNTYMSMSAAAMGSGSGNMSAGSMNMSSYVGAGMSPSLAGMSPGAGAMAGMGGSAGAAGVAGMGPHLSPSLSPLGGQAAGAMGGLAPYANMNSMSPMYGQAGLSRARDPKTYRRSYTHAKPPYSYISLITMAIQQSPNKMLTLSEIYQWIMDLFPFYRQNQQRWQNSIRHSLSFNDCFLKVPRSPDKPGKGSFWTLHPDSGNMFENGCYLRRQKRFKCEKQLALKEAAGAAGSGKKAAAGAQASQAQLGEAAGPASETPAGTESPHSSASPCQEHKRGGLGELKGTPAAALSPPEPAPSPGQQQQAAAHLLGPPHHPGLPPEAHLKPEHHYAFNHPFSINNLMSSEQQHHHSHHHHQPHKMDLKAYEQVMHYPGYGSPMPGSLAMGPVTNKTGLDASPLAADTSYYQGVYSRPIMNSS
Sequence of CCAAT/enhancer-binding protein beta (Homo sapiens) (P17676 whole entry, looked up): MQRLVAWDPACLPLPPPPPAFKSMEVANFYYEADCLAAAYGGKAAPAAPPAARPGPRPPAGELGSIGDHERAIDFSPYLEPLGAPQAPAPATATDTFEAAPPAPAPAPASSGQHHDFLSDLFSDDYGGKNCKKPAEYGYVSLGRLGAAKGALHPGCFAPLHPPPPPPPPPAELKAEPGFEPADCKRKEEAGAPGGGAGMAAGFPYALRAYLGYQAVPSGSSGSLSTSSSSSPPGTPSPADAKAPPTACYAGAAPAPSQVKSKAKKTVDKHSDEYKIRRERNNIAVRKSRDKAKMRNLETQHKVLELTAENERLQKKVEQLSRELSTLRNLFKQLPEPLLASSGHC

`O=C(O)c1ccccc1-n1cc(C(=O)O)c(=O)c2cc(Nc3c(F)cc(F)cc3Cl)c(Cl)cc21`: the result in assay [1], in assay [2], in [3], in assay [4], in assay [5] and in assay [6] was inactive. Further, the molecule was called inactive in assay [7], in assay [8], in assay [9], in assay [10], in assay [11] and in assay [12]. Besides, the molecule was called inactive in assay [13], in assay [14], in assay [15], in assay [16], in assay [17] and in assay [18].
For `O=C(OCCCCCCOC(=O)c1ccccc1)c1ccccc1`, the outcome in assay [1], in [2], in [3], in [4], in [5] and in assay [6] was inactive. For the same molecule, the molecule was classed as inactive in assay [7], in assay [8], in [9], in assay [10], in assay [11] and in [12]. For the same molecule, the outcome in assay [13], in assay [14], in assay [15], in assay [16], in assay [17] and in assay [18] was inactive.
Turning to `CCCCCCCCCCCO`, the outcome in [1], in assay [2], in [3], in assay [4], in assay [5] and in assay [6] was inactive. The result in [7], in assay [8], in assay [9], in assay [10], in [11] and in [12] was inactive. Besides, the result in assay [13], in assay [14], in assay [15], in assay [16], in assay [19] and in [17] was inactive. The molecule was called inactive in [18].
For `O=c1ccc2ccccc2o1`, the molecule was called inactive in [1], in assay [2], in assay [3], in assay [4], in assay [5] and in assay [6]. Also, the outcome in assay [7], in assay [8], in [9], in assay [10], in assay [20] and in assay [11] was inactive. Further, the outcome in assay [12], in assay [13], in [14], in [15], in assay [16] and in assay [17] was inactive. Besides, in [18], the outcome was inactive.
As for `COc1ccc2cc(S(=O)(=O)N[C@H](CC(=O)N[C@H](Cc3ccc(CN4[C@H](C)CCC[C@@H]4C)cc3)C(=O)N(C)C(C)C)c3ccc4c(c3)OCO4)ccc2c1`, the AC50 was 15.4 µM (active) in [1]; 14.7 µM (active) in assay [5]; 11 µM (active) in assay [6]; 11 µM (active) in [8]; 11 µM (active) in [10]; 11 µM (active) in assay [12]. The outcome in assay [2], in assay [3], in [4], in [7], in [9] and in assay [20] was inactive. Besides, the molecule was called inactive in [11], in assay [13], in assay [14], in assay [15], in assay [16] and in [17]. Moreover, the outcome in [18] was inactive.
For the molecule `Cc1c2ccccc2c(C)c2c1ccc1ccccc12`, the molecule was classed as inactive in assay [1], in assay [2], in assay [7], in [10], in assay [11] and in assay [12]. Further, the molecule was classed as inactive in assay [15], in assay [16], in assay [17] and in assay [18]. Moreover, the AC50 in assay [3] is 33.1 µM (active); in [4], 10.4 µM (active); in assay [5], 3.38 µM (active); in assay [6], 25.5 µM (active); in [8], 14.6 µM (active); in [9], 53.3 µM (active). In addition, the AC50 in assay [20] was 8.32 µM (active); in assay [13], 33.4 µM (active); in assay [14] it was 3.55 µM (active).
Consider `c1ccc2ccccc2c1`, for which the call in [1], in assay [2], in assay [3], in assay [4], in assay [5] and in assay [6] was inactive. The result in [7], in [8], in [9], in [10], in [11] and in assay [12] was inactive. In addition, the molecule was classed as inactive in assay [13], in assay [14], in assay [15], in assay [16], in assay [19] and in [17]. In addition, the molecule was classed as inactive in [18].
